Measured values published in PubChem BioAssay AID1159580 (chemical genetic matrix, 2015).
Values joined by “and” are separate entries in the source; they are usually repeats but may differ in a detail not shown here. Equal entries are not always repeated. Hit rate of the full screen: of about 5,500 compounds, about 2,000 (36%) were called active. Inconclusive results (about 18%) are left out. No stated cut-off is given here; in the data, active means normalized growth mostly below about 0.91 (no sharp cut-off); inconclusive means no clear call, values can overlap the other calls; inactive means mostly above about 0.92. Some of the results follow.

Assay: chemical genetic growth profiling, strain panel (AID 1159580);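 further: tested at 20 µM; growth read once vehicle control cultures reached saturation at 30 °C; 1 = growth at the plate median or of vehicle wells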
Conditions: S. cerevisiae deletion strains, growth OD

Measured: normalized growth

O=C1NC(O)=NC1(c1ccccc1)c1ccccc1
inactive: locus YAL013W, strain DEP1, stronger effect = lower value 1.01 and 0.988 | locus YAL021C, strain ccr4, stronger effect = lower value 1.01 | locus YAL026C, strain drs2, stronger effect = lower value 1.01 | locus YAL030W, strain snc1, stronger effect = lower value 1.02 | locus YAL040C, strain CLN3, stronger effect = lower value 0.959 | locus YBL061C, strain skt5, stronger effect = lower value 1.01 | locus YBR009C, strain hhf1, stronger effect = lower value 1 | locus YBR021W, strain FUR4, stronger effect = lower value 0.995 | locus YBR023C, strain chs3, stronger effect = lower value 1.03 | locus YBR171W, strain sec66, stronger effect = lower value 1.02 | locus YBR229C, strain ROT2, stronger effect = lower value 1 | locus YBR231C, strain swc5, stronger effect = lower value 1.02 | locus YBR279W, strain paf1, stronger effect = lower value 1.01 | locus YCL011C, strain gbp2, stronger effect = lower value 1.02 | locus YCL016C, strain dcc1, stronger effect = lower value 1.02 | locus YCL029C, strain bik1, stronger effect = lower value 1.03 | locus YCL061C, strain MRC1 (second series), stronger effect = lower value 0.986 | locus YCL061C, strain MRC1, stronger effect = lower value 1.01 | locus YCL069W, strain vba3, stronger effect = lower value 1.02 | locus YCR088W, strain abp1, stronger effect = lower value 1.01 | locus YDL005C, strain med2, stronger effect = lower value 1.03 | locus YDL035C, strain GPR1, stronger effect = lower value 1.01 | locus YDL040C, strain nat1, stronger effect = lower value 1.02 | locus YDL074C, strain BRE1, stronger effect = lower value 1.02 | locus YDL101C, strain DUN1, stronger effect = lower value 1.01 | locus YDL134C, strain PPH21, stronger effect = lower value 1.01 | locus YDL185W, strain tfp1, stronger effect = lower value 1.01 | locus YDL192W, strain arf1, stronger effect = lower value 1.01 | locus YDR001C, strain nth1, stronger effect = lower value 1.02 | locus YDR069C, strain doa4, stronger effect = lower value 0.999 | locus YDR101C, strain arx1, stronger effect = lower value 1.01 | locus YDR137W, strain rgp1, stronger effect = lower value 1.04 | locus YDR150W, strain NUM1, stronger effect = lower value 1.01 | locus YDR159W, strain sac3, stronger effect = lower value 0.98 | locus YDR162C, strain NBP2, stronger effect = lower value 1.01 | locus YDR195W, strain ref2 0.987 | locus YDR297W, strain sur2, stronger effect = lower value 1.02 | locus YDR318W, strain mcm21, stronger effect = lower value 1.02 | locus YDR334W, strain swr1, stronger effect = lower value 1.01 | locus YDR335W, strain msn5, stronger effect = lower value 1.02 | locus YDR363W, strain ESC2, stronger effect = lower value 0.954 | locus YDR388W, stronger effect = lower value 1.02 | locus YDR392W, strain spt3, stronger effect = lower value 0.932 | locus YDR502C, strain sam2, stronger effect = lower value 1 | locus YEL003W, strain gim4, stronger effect = lower value 1 | locus YEL037C, strain rad23, stronger effect = lower value 1.01 | locus YEL061C, strain CIN8 (second series), stronger effect = lower value 1.02 | locus YEL061C, strain CIN8, stronger effect = lower value 1.01 | locus YER002W, strain NOP16, stronger effect = lower value 0.972 | locus YER015W, strain faa2, stronger effect = lower value 1 | locus YER016W, strain bim1, stronger effect = lower value 1.02 | locus YER110C, stronger effect = lower value 1.01 | locus YER111C, strain swi4, stronger effect = lower value 1.02 | locus YER155C, strain BEM2 (second series), stronger effect = lower value 0.994 | locus YER155C, strain BEM2, stronger effect = lower value 1.02 | locus YER167W, strain BCK2, stronger effect = lower value 1.01 | locus YFR010W, strain ubp6, stronger effect = lower value 1.01 | locus YGL078C, strain dbp3, stronger effect = lower value 1.01 | locus YGL086W, strain mad1, stronger effect = lower value 0.997 | locus YGL167C, strain pmr1, stronger effect = lower value 1.03 | locus YGL173C, strain kem1, stronger effect = lower value 1.01 | locus YGL227W, strain vid30, stronger effect = lower value 1.02 | locus YGL240W, strain doc1, stronger effect = lower value 1.01 | locus YGL248W, strain PDE1, stronger effect = lower value 1.01 | locus YGL253W, strain hxk2, stronger effect = lower value 1.01 | locus YGR078C, strain PAC10, stronger effect = lower value 1.01 | locus YGR135W, strain pre9, stronger effect = lower value 1.01 | locus YGR229C, strain SMI1, stronger effect = lower value 0.998 | locus YGR252W, strain gcn5, stronger effect = lower value 0.923 | locus YHR013C, strain ard1, stronger effect = lower value 1.02 | locus YHR027C, strain rpn1, stronger effect = lower value 1.01 | locus YHR030C, strain SLT2, stronger effect = lower value 1.01 and 0.991 | locus YHR079C, strain IRE1 (second series), stronger effect = lower value 1.03 | locus YHR079C, strain IRE1, stronger effect = lower value 0.991 | locus YHR094C, strain hxt1, stronger effect = lower value 1.01 | locus YHR129C, strain ARP1, stronger effect = lower value 1.01 | locus YHR142W, strain chs7, stronger effect = lower value 1.03 | locus YHR200W, strain rpn10, stronger effect = lower value 1.01 | locus YIL066C, strain RNR3, stronger effect = lower value 1.02 | locus YIL073C, strain SPO22, stronger effect = lower value 1.03 | locus YIL125W, strain kgd1, stronger effect = lower value 1.01 | locus YIR030C, strain dcg1, stronger effect = lower value 1.01 | locus YJL092W, strain hpr5, stronger effect = lower value 1.01 | locus YJL095W, strain BCK1 (second series), stronger effect = lower value 1.02 | locus YJL095W, strain BCK1, stronger effect = lower value 1.01 | locus YJL115W, strain asf1, stronger effect = lower value 1.01 | locus YJL129C, strain trk1, stronger effect = lower value 1.02 | locus YJL134W, strain LCB3, stronger effect = lower value 1 | locus YJL154C, strain vps35, stronger effect = lower value 1.02 | locus YJL164C, strain tpk1, stronger effect = lower value 1.01 | locus YJL166W, strain qcr8, stronger effect = lower value 1.02 | locus YJL168C, strain set2, stronger effect = lower value 1.01 | locus YJL187C, strain SWE1 (second series), stronger effect = lower value 1.02 | locus YJL187C, strain SWE1, stronger effect = lower value 1.02 | locus YJR043C, strain POL32, stronger effect = lower value 1.01 | locus YJR066W, strain TOR1, stronger effect = lower value 0.96
